These results are taken from article PMC4336329 (PLoS ONE, 2015).

Structures are written as SMILES. In all, about 310,000 compounds went through this assay and about 14,000 (4.5%) showed an effect of 50% or more. The effect is printed as a negative number. The sample holds strong results, similar compounds and a random draw of the others, so the mix is not that of the screen.
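Note: peak tail current of the secondary pulse compared with the same well before compound.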

The target in the assay is human ether-à-go-go-related gene (hERG) potassium channel (human, UniProt Q12809). The assay can be described thus: primary screen, population patch clamp on CHO cells stably expressing hERG; higher = less effect of the substance.
Sequence of human ether-à-go-go-related gene (hERG) potassium channel (Q12809 whole entry, looked up): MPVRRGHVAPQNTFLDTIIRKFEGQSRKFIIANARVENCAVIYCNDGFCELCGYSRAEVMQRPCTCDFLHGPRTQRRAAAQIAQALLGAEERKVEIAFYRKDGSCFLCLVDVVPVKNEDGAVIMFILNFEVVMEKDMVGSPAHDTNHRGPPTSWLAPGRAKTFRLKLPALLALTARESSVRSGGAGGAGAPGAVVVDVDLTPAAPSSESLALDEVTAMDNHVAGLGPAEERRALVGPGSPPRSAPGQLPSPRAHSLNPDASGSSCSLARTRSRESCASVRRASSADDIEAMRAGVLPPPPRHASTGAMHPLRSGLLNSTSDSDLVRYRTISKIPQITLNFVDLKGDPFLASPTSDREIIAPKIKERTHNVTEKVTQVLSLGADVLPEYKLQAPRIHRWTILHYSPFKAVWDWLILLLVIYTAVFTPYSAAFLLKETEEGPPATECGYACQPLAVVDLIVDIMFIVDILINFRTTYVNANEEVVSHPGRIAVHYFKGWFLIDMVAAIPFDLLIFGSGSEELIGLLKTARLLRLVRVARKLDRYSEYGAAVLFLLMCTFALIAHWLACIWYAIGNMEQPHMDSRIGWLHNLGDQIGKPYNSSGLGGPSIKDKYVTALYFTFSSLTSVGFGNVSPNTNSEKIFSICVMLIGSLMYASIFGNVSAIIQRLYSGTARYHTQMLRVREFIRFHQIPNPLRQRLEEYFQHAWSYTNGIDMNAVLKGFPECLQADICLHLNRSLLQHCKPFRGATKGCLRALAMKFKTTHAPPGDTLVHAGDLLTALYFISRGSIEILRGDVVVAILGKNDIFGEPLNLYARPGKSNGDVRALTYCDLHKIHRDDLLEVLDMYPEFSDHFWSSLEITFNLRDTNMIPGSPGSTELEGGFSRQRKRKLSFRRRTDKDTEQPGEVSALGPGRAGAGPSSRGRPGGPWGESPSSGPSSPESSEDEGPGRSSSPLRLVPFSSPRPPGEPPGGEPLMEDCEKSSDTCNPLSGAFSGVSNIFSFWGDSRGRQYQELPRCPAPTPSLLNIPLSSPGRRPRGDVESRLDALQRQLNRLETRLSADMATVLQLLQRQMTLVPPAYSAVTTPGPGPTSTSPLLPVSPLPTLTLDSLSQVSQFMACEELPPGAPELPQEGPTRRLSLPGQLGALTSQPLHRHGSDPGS
Regarding `CN1CCN(CCNC(=O)Nc2ccccc2C(F)(F)F)CC1`, the “hERG current change (%, negative = inhibition) at 10uM” value is recorded as 3.26%.
Regarding `O=C(CN1C(=O)NC2(CCCc3ccccc32)C1=O)c1ccc(Br)cc1` (stereo not drawn), the “hERG current change (%, negative = inhibition) at 10uM” value is -20.4%.
Regarding `NS(=O)(=O)c1ccc(CCNc2nc(CN3CCOCC3)nc3sc4c(c23)CCC4)cc1`, the “hERG current change (%, negative = inhibition) at 10uM” value is reported as -31.2%.
Consider `COc1ccc2c(c1)C=C(CN1CCN(Cc3ccccc3C)C(CCO)C1)CO2` (stereo not drawn), for which the “hERG current change (%, negative = inhibition) at 10uM” value is -25.6%.
With `CC(C)NC(=O)c1ccccc1NC(=O)Cc1ccc([N+](=O)[O-])cc1`, the “hERG current change (%, negative = inhibition) at 10uM” value is recorded as -33.8%.
Consider `NC(=O)C1=C[C@H](c2ccc(C(F)(F)F)cc2)C[C@H](OCCCCO)O1`, for which the “hERG current change (%, negative = inhibition) at 10uM” value is -4.54%.
In the case of `COc1cc(C)c(CNCCc2c[nH]c3ccccc23)cc1C.O=C(O)C(=O)O`, the “hERG current change (%, negative = inhibition) at 10uM” value is -36.9%.
On to `O=C(CSc1nc2ccccc2c(=O)n1CC1CCCO1)NCc1ccccc1` (stereo not drawn), for which the “hERG current change (%, negative = inhibition) at 10uM” value stood at -11%.
Consider `O=C(C1CCN(c2ccc(N3CCOCC3)nn2)CC1)N1CCN(c2ccc(F)cc2)CC1`, for which the “hERG current change (%, negative = inhibition) at 10uM” value is -47.4%.
On to `O=C(N/N=C/c1c(F)c(F)c(F)c(F)c1F)c1cc(-c2ccccc2)nc2ccccc12`, for which the “hERG current change (%, negative = inhibition) at 10uM” value is recorded as 6.92%.
As to `O=C(Nc1ccc(F)cc1)c1ccccc1S(=O)(=O)c1ccccc1[N+](=O)[O-]`, the “hERG current change (%, negative = inhibition) at 10uM” value is recorded as -17.5%.
For `O=[N+]([O-])c1cccc(N(CC2CO2)S(=O)(=O)c2ccccc2)c1` (stereo not drawn), the “hERG current change (%, negative = inhibition) at 10uM” value is reported as -5.4%.
In the case of `O=C(O)c1ccc2c(c1Sc1ccccc1)C(=O)c1ccccc1C2=O` it was -4.82%.
Regarding `CCc1ccc(OCC(=O)N(Cc2cccs2)C2CCS(=O)(=O)C2)cc1` (stereo not drawn), the “hERG current change (%, negative = inhibition) at 10uM” value is on record as -47.8%.
For the molecule `O=[N+]([O-])c1ccc(CN2CCN(c3ccc([N+](=O)[O-])cc3)CC2)cc1`, the “hERG current change (%, negative = inhibition) at 10uM” value is listed as -74.1%.
The figure for `C=CCSc1nnnn1-c1ccc(OC)cc1` is -20%; for `CCOC(=O)Cc1csc(NC(=O)c2ccc(S(=O)(=O)N3CCCCC3)cc2)n1` it is -42.2%.
On to `Cc1ccc(Sc2ccc(CN3CCCC3)cc2[N+](=O)[O-])cc1`, for which the “hERG current change (%, negative = inhibition) at 10uM” value is on record as -83%.
Consider `CCn1cc(C(=O)NCc2ccco2)c(=O)c2cc(S(=O)(=O)N3CCCC3)ccc21`, for which the “hERG current change (%, negative = inhibition) at 10uM” value is -4.37%.
The figure for `CC1=NC(Nc2nc(C)c3ccccc3n2)=NC(C)(C)C1` is -69.4%; for `O=C(Nc1nc2ccccc2n1CCN1CCCC1)C1CCCCC1` it is -58.6%; for `Cc1ccc(-c2nc(CN(C)C)cc(CN(C)C)c2O)cc1.Cl` it is -14.6%.
Turning to `CC(OC(=O)CNC(=O)COc1ccccc1)C(=O)N(C)Cc1ccccc1` (stereo not drawn), the “hERG current change (%, negative = inhibition) at 10uM” value is 5.07%.
Take `O=C(NCc1ccc(F)cc1)C1CCN(c2cnccn2)CC1`: the “hERG current change (%, negative = inhibition) at 10uM” value was -64.9%.
As to `CCOC(=O)C1CCN(C(=O)CSc2cc(=O)n(CC)c3ccccc23)CC1`, the “hERG current change (%, negative = inhibition) at 10uM” value turned out to be -29.4%.
For `CCOC(=O)C1=C(CN2CCN(C(=O)c3ccco3)CC2)NC(=O)NC1c1ccc(F)cc1` (stereo not drawn), the “hERG current change (%, negative = inhibition) at 10uM” value is listed as -62.9%.
In the case of `COc1cccc(CNCc2ccc3c(c2)OCO3)c1.O=C(O)C(=O)O` it was 13.7%.
Take `Cc1cc2ccccc2c(=O)n1CC(=O)NCC1COc2ccccc2O1` (stereo not drawn): the “hERG current change (%, negative = inhibition) at 10uM” value is reported as 0.464%.
In the case of `CCOC(=O)Nc1ccc2c(c1)OCO2` it was 26.2%.
The figure for `CCCCCCn1c(C(C)NC(=O)c2ccco2)nc2ccccc21` (stereo not drawn) is -59.9%; for `CN1CCN(C(=O)C2=C[C@@H](C3CC3)C[C@@H](OCc3ccc(CO)cc3)O2)CC1` it is 16.5%.
As for `COc1ccc(N2CCN(C(=O)C3CCN(S(=O)(=O)c4ccc(F)cc4)CC3)CC2)cc1`, the “hERG current change (%, negative = inhibition) at 10uM” value was determined as -48.3%.
On to `CCCCN1C=C(C(=O)OC)C(c2ccccc2C(F)(F)F)C(C(=O)OC)=C1`, for which the “hERG current change (%, negative = inhibition) at 10uM” value is -1.84%.
For the molecule `O=C(NCCS(=O)(=O)c1ccc(Br)cc1)c1ccc(Cl)cc1`, the “hERG current change (%, negative = inhibition) at 10uM” value is -2.62%.
As to `Cc1ccc(C(=O)OCC(=O)Nc2ncc(C(F)(F)F)cc2Cl)cc1NC(=O)c1ccco1`, the “hERG current change (%, negative = inhibition) at 10uM” value is -50.1%.
For the molecule `O=C(CCN1CCN(c2ccc(Cl)cc2)CC1)Nc1ccccc1F`, the “hERG current change (%, negative = inhibition) at 10uM” value was -34%.
Regarding `Cc1ccc(C2=NN(S(C)(=O)=O)C(c3cccs3)C2)cc1` (stereo not drawn), the “hERG current change (%, negative = inhibition) at 10uM” value is recorded as -4.62%.
In the case of `COc1cc(C(=O)NCCCN(C)C)ccc1OCC(=O)Nc1cccc(C(F)(F)F)c1` it was -59.1%.
Take `O=C(CSc1ccc2nnc(-c3ccncc3)n2n1)Nc1ccc2c(c1)OCCO2`: the “hERG current change (%, negative = inhibition) at 10uM” value worked out at 10.9%.
In the case of `O=C(Cn1c(=O)n(CCC(=O)N2CCCCC2)c(=O)c2sccc21)NCc1ccccc1` it was 5.68%; in that of `CC(=O)c1ccc(N2CCN(S(=O)(=O)c3ccc4c(c3)NC(=O)CC(=O)N4)CC2)cc1`, 13.4%.
Consider `COc1ccc(-c2nnc(SCC(=O)Nc3cc(C)on3)o2)cc1`, for which the “hERG current change (%, negative = inhibition) at 10uM” value came out at 14.4%.
Consider `CCNc1nc(NCC)nc(N/N=C(\C)c2ccc(OC)cc2)n1`, for which the “hERG current change (%, negative = inhibition) at 10uM” value was determined as -14.1%.
As to `CC1CC(C)CN(C(=O)Cn2c(=O)oc3cc(S(=O)(=O)N4CCCC4)ccc32)C1` (stereo not drawn), the “hERG current change (%, negative = inhibition) at 10uM” value was -3.39%.
Take `CCOC(=O)Nc1ccccc1C(=O)Nc1cc(C)cc(C)c1`: the “hERG current change (%, negative = inhibition) at 10uM” value was found to be 28.9%.
With `O=C(O)c1cccc(Oc2ncnc3sc4c(c23)CCCC4)c1`, the “hERG current change (%, negative = inhibition) at 10uM” value was 34.5%.
Consider `CN(c1ccccc1)c1nc(-n2ccnc2)nc(-n2ccnc2)n1`, for which the “hERG current change (%, negative = inhibition) at 10uM” value is reported as -67.7%.
As for `CS(=O)(=O)c1nc(S(=O)(=O)c2ccc(Cl)cc2)c(N2CCC3(CC2)OCCO3)s1`, the “hERG current change (%, negative = inhibition) at 10uM” value is on record as -59.3%.
Turning to `O=C(CN1CCC(O)(c2ccc3c(c2)OCO3)CC1)NC1CCCCC1`, the “hERG current change (%, negative = inhibition) at 10uM” value amounted to 3.07%.
On to `CCN1CCN(c2c(C=O)c(Cl)nc3ccc(OC)cc23)CC1`, for which the “hERG current change (%, negative = inhibition) at 10uM” value is -54.5%.
Turning to `COc1ccc(CN(C)C(=O)CCN2C(=O)c3ccccc3C2=O)c(OC)c1OC`, the “hERG current change (%, negative = inhibition) at 10uM” value is -2.22%.
As to `CCN(c1ccc2c(c1)OCO2)S(=O)(=O)c1cc(Br)cc2c1N(C(=O)C1CC1)CC2`, the “hERG current change (%, negative = inhibition) at 10uM” value was determined as 8.05%.
`CN(C)CCNC(=O)C(=O)Nc1ccc2c(c1)N(S(=O)(=O)c1cccs1)CCC2`: the “hERG current change (%, negative = inhibition) at 10uM” value was -2.98%.
Consider `O=C(CSc1nnc(SCc2ccc(Cl)cc2)s1)N1CCN(C(=O)c2ccco2)CC1`, for which the “hERG current change (%, negative = inhibition) at 10uM” value was -33.7%.
For the molecule `O=C(CO/N=C/c1ccccc1OC(F)F)NCc1cccs1`, the “hERG current change (%, negative = inhibition) at 10uM” value was -12.9%.
On to `COc1cc2c(cc1OC)CN(CC(=O)Nc1ccccc1C(=O)NC1CC1)CC2`, for which the “hERG current change (%, negative = inhibition) at 10uM” value is reported as -24.5%.
Take `Cc1ccc(C)c(N2CCN(C(=O)CCCn3ncn4c(cc5occc54)c3=O)CC2)c1`: the “hERG current change (%, negative = inhibition) at 10uM” value is listed as -63.4%.
